# Assay results: PMC11006913
# Experiments:
# Assay in all cases: PBM; 200 nM protein, PBS
# Conditions in all cases: dsDNA, one strand shown
# HESX1 [1] = molecular target: HESX1 (Homo sapiens, UniProt Q9UBX0 95-180, R165K)
# HESX1 [2] = molecular target: HESX1 (Homo sapiens, UniProt Q9UBX0 95-180)
# HOXB6 = HOXB6 (Homo sapiens, UniProt P17509 132-218, K202E)
# MSX2 [3] = molecular target: MSX2 (Homo sapiens, UniProt P35548 130-214, R199I)
# ALX3 [4] = molecular target: ALX3 (Homo sapiens, UniProt O95076 139-225, N203Q)
# PAX4 = molecular target: T1, PAX4 (Homo sapiens, UniProt O43316 9-242, F177V)
# T1 sequence: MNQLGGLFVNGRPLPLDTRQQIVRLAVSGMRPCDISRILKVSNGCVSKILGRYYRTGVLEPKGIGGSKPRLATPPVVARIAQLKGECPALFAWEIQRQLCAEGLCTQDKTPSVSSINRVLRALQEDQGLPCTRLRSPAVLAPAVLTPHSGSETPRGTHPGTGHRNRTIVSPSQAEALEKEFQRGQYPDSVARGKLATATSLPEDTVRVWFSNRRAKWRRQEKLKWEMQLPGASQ
# MSX2 [5] = molecular target: MSX2 (Homo sapiens, UniProt P35548 130-214)
# HESX1 [6] = molecular target: HESX1 (Homo sapiens, UniProt Q9UBX0 95-180, R109Q)
# HESX1 [7] = molecular target: HESX1 (Homo sapiens, UniProt Q9UBX0 95-180, P111T)
# MSX2 [8] = molecular target: MSX2 (Homo sapiens, UniProt P35548 130-214, F161Y)
# HESX1 [9] = molecular target: HESX1 (Homo sapiens, UniProt Q9UBX0 95-180, F115L)
# ALX3 [10] = molecular target: ALX3 (Homo sapiens, UniProt O95076 139-225, N203S)
# ALX4 [11] = molecular target: ALX4 (Homo sapiens, UniProt Q9H161 200-286)
# ALX4 [12] = molecular target: ALX4 (Homo sapiens, UniProt Q9H161 200-286, Q225E)
# HOXD13 [13] = molecular target: HOXD13 (Homo sapiens, UniProt P35453 263-343, T313R)
# HOXD13 [14] = molecular target: HOXD13 (Homo sapiens, UniProt P35453 263-343)
# HOXD13 [15] = molecular target: HOXD13 (Homo sapiens, UniProt P35453 263-343, T313A)
# HOXA2 [16] = molecular target: HOXA2 (Homo sapiens, UniProt O43364 129-215, R185T)
# HOXA2 [17] = molecular target: HOXA2 (Homo sapiens, UniProt O43364 129-215, R185K)
# PROP1 [18] = molecular target: PROP1 (Homo sapiens, UniProt O75360 56-141)
# PROP1 [19] = molecular target: PROP1 (Homo sapiens, UniProt O75360 56-141, R99H)
# PROP1 [20] = molecular target: PROP1 (Homo sapiens, UniProt O75360 56-141, F88S)
# HOXA2 [21] = molecular target: HOXA2 (Homo sapiens, UniProt O43364 129-215, Y150S)
# HOXA2 [22] = molecular target: HOXA2 (Homo sapiens, UniProt O43364 129-215)
# PRRX1 [23] = molecular target: PRRX1 (Homo sapiens, UniProt P54821 80-166, F113S)
# NKX3-2 [24] = molecular target: NKX3-2 (Homo sapiens, UniProt P78367 192-278, P234S)
# PRRX1 [25] = molecular target: PRRX1 (Homo sapiens, UniProt P54821 80-166)
# NKX3-2 [26] = molecular target: NKX3-2 (Homo sapiens, UniProt P78367 192-278)
# HOXC10 [27] = molecular target: HOXC10 (Homo sapiens, UniProt Q9NYD6 254-340)
# ALX1 [28] = molecular target: ALX1 (Homo sapiens, UniProt Q15699 118-204, L144V)
# ALX1 [29] = molecular target: ALX1 (Homo sapiens, UniProt Q15699 118-204, L144R)
# HOXC10 [30] = molecular target: HOXC10 (Homo sapiens, UniProt Q9NYD6 254-340, K271E)
# ALX1 [31] = molecular target: ALX1 (Homo sapiens, UniProt Q15699 118-204)
# NKX2-6 = molecular target: T2, NKX2-6 (Homo sapiens, UniProt A6NCS4 118-204, R150C)
# T2 sequence: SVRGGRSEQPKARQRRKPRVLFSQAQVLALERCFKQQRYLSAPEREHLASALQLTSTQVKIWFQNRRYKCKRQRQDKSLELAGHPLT
# Chain of HESX1 (Homo sapiens, UniProt Q9UBX0 95-180, R165K) (Q9UBX0 95-180 R165K): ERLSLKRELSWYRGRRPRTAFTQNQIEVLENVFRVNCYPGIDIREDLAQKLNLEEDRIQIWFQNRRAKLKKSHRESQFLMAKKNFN
# Chain of HESX1 (Homo sapiens, UniProt Q9UBX0 95-180, R109Q) (Q9UBX0 95-180 R109Q): as the sequence (Q9UBX0 95-180 R165K) above, with R15Q, K71R counted along it
# Chain of HESX1 (Homo sapiens, UniProt Q9UBX0 95-180, F115L) (Q9UBX0 95-180 F115L): as the sequence (Q9UBX0 95-180 R165K) above, with F21L, K71R counted along it
# Chain of HESX1 (Homo sapiens, UniProt Q9UBX0 95-180) (Q9UBX0 95-180): as the sequence (Q9UBX0 95-180 R165K) above, with K71R counted along it
# Chain of HESX1 (Homo sapiens, UniProt Q9UBX0 95-180, P111T) (Q9UBX0 95-180 P111T): as the sequence (Q9UBX0 95-180 R165K) above, with P17T, K71R counted along it
# Chain of ALX4 (Homo sapiens, UniProt Q9H161 200-286, Q225E) (Q9H161 200-286 Q225E): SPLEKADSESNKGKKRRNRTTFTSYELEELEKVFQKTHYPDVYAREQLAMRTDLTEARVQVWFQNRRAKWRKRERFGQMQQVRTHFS
# Chain of ALX1 (Homo sapiens, UniProt Q15699 118-204, L144R) (Q15699 118-204 L144R): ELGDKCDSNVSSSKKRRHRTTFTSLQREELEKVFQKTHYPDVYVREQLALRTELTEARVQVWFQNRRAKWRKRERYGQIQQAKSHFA
# Chain of ALX1 (Homo sapiens, UniProt Q15699 118-204, L144V) (Q15699 118-204 L144V): as the sequence (Q15699 118-204 L144R) above, with R27V counted along it
# Chain of ALX1 (Homo sapiens, UniProt Q15699 118-204) (Q15699 118-204): as the sequence (Q15699 118-204 L144R) above, with R27L counted along it
# Chain of ALX4 (Homo sapiens, UniProt Q9H161 200-286) (Q9H161 200-286): as the sequence (Q9H161 200-286 Q225E) above, with E26Q counted along it
# Chain of HOXC10 (Homo sapiens, UniProt Q9NYD6 254-340) (Q9NYD6 254-340): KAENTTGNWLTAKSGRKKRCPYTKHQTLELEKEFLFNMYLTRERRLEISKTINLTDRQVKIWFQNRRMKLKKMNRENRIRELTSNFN
# Chain of PROP1 (Homo sapiens, UniProt O75360 56-141, F88S) (O75360 56-141 F88S): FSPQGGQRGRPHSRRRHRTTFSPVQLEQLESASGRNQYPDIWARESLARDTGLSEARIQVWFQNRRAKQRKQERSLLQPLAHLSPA
# Chain of ALX3 (Homo sapiens, UniProt O95076 139-225, N203S) (O95076 139-225 N203S): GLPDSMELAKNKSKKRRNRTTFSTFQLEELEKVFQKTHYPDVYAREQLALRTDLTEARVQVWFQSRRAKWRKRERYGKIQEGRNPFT
# Chain of PROP1 (Homo sapiens, UniProt O75360 56-141) (O75360 56-141): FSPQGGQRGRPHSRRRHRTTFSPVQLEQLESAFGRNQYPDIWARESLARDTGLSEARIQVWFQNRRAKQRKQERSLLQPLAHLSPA
# Chain of MSX2 (Homo sapiens, UniProt P35548 130-214) (P35548 130-214): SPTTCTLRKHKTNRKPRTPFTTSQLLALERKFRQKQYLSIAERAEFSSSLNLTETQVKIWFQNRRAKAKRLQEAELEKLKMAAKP
# Chain of NKX3-2 (Homo sapiens, UniProt P78367 192-278) (P78367 192-278): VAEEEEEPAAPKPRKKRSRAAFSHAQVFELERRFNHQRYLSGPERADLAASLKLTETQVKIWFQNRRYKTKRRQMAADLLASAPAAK
# Chain of PROP1 (Homo sapiens, UniProt O75360 56-141, R99H) (O75360 56-141 R99H): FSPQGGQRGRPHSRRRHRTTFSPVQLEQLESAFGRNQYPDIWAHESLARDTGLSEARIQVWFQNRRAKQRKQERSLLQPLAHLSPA
# Chain of MSX2 (Homo sapiens, UniProt P35548 130-214, R199I) (P35548 130-214 R199I): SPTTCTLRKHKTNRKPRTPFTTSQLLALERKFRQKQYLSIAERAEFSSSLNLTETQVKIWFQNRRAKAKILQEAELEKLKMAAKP
# Chain of PRRX1 (Homo sapiens, UniProt P54821 80-166, F113S) (P54821 80-166 F113S): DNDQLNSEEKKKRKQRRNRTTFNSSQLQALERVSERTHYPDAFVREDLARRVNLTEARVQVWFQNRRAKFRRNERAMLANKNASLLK
# Chain of PRRX1 (Homo sapiens, UniProt P54821 80-166) (P54821 80-166): as the sequence (P54821 80-166 F113S) above, with S34F counted along it
# Chain of HOXA2 (Homo sapiens, UniProt O43364 129-215, R185K) (O43364 129-215 R185K): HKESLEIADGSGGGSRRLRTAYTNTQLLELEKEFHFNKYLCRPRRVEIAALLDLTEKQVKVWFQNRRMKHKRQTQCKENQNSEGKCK
# Chain of NKX3-2 (Homo sapiens, UniProt P78367 192-278, P234S) (P78367 192-278 P234S): as the sequence (P78367 192-278) above, with P43S counted along it
# Chain of HOXD13 (Homo sapiens, UniProt P35453 263-343, T313R) (P35453 263-343 T313R): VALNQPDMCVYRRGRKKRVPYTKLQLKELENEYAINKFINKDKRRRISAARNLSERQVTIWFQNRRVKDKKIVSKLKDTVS
# Chain of ALX3 (Homo sapiens, UniProt O95076 139-225, N203Q) (O95076 139-225 N203Q): as the sequence (O95076 139-225 N203S) above, with S65Q counted along it
# Chain of MSX2 (Homo sapiens, UniProt P35548 130-214, F161Y) (P35548 130-214 F161Y): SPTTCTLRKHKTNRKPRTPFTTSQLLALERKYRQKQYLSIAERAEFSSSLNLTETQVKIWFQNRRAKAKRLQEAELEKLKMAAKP
# Chain of HOXD13 (Homo sapiens, UniProt P35453 263-343) (P35453 263-343): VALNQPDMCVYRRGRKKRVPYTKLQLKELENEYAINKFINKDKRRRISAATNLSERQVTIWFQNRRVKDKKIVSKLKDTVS
# Chain of HOXB6 (P17509 132-218 K202E): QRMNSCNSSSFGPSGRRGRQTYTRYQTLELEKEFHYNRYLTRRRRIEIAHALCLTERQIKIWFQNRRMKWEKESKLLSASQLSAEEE
# Chain of HOXA2 (Homo sapiens, UniProt O43364 129-215, Y150S) (O43364 129-215 Y150S): as the sequence (O43364 129-215 R185K) above, with Y22S, K57R counted along it
# Chain of HOXA2 (Homo sapiens, UniProt O43364 129-215) (O43364 129-215): as the sequence (O43364 129-215 R185K) above, with K57R counted along it
# Chain of HOXA2 (Homo sapiens, UniProt O43364 129-215, R185T) (O43364 129-215 R185T): as the sequence (O43364 129-215 R185K) above, with K57T counted along it
# Chain of HOXD13 (Homo sapiens, UniProt P35453 263-343, T313A) (P35453 263-343 T313A): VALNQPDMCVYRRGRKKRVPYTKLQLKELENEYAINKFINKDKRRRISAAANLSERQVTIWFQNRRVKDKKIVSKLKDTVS
# Chain of HOXC10 (Homo sapiens, UniProt Q9NYD6 254-340, K271E) (Q9NYD6 254-340 K271E): as the sequence (Q9NYD6 254-340) above, with K18E counted along it
sequence,measurement,setting,value
AAATATTA,binding signal,HESX1 [1],"8.45 upbm affinity estimate (log intensity, higher = more binding, comparable within an allelic series)"
same,binding signal,HESX1 [2],"8.54 upbm affinity estimate (log intensity, higher = more binding, comparable within an allelic series)"
AGGGTATA,binding signal,HESX1 [1],"7.35 upbm affinity estimate (log intensity, higher = more binding, comparable within an allelic series)"
same,binding signal,HESX1 [2],"7.42 upbm affinity estimate (log intensity, higher = more binding, comparable within an allelic series)"
TAATTGTA,binding signal,HESX1 [1],"11.4 upbm affinity estimate (log intensity, higher = more binding, comparable within an allelic series)"
same,binding signal,HOXB6,"10 upbm affinity estimate (log intensity, higher = more binding, comparable within an allelic series)"
same,binding signal,HESX1 [2],"11.8 upbm affinity estimate (log intensity, higher = more binding, comparable within an allelic series)"
same,binding signal,MSX2 [3],"12.5 upbm affinity estimate (log intensity, higher = more binding, comparable within an allelic series)"
same,binding signal,ALX3 [4],"8.59 upbm affinity estimate (log intensity, higher = more binding, comparable within an allelic series)"
same,binding signal,PAX4,"10.5 upbm affinity estimate (log intensity, higher = more binding, comparable within an allelic series)"
same,binding signal,MSX2 [5],"13.6 upbm affinity estimate (log intensity, higher = more binding, comparable within an allelic series)"
same,binding signal,HESX1 [6],"8.46 upbm affinity estimate (log intensity, higher = more binding, comparable within an allelic series)"
same,binding signal,HESX1 [7],"10.1 upbm affinity estimate (log intensity, higher = more binding, comparable within an allelic series)"
same,binding signal,MSX2 [8],"13.3 upbm affinity estimate (log intensity, higher = more binding, comparable within an allelic series)"
same,binding signal,HESX1 [9],"7.75 upbm affinity estimate (log intensity, higher = more binding, comparable within an allelic series)"
same,binding signal,ALX3 [10],"8.7 upbm affinity estimate (log intensity, higher = more binding, comparable within an allelic series)"
TAGCTTAA,binding signal,HESX1 [1],"7.4 upbm affinity estimate (log intensity, higher = more binding, comparable within an allelic series)"
same,binding signal,HESX1 [2],"7.51 upbm affinity estimate (log intensity, higher = more binding, comparable within an allelic series)"
CGCGCGAG,binding signal,HESX1 [1],"6.55 upbm affinity estimate (log intensity, higher = more binding, comparable within an allelic series)"
same,binding signal,ALX4 [11],"8.39 upbm affinity estimate (log intensity, higher = more binding, comparable within an allelic series)"
same,binding signal,ALX4 [12],"8.37 upbm affinity estimate (log intensity, higher = more binding, comparable within an allelic series)"
same,binding signal,HESX1 [2],"6.52 upbm affinity estimate (log intensity, higher = more binding, comparable within an allelic series)"
same,binding signal,HOXD13 [13],"9.52 upbm affinity estimate (log intensity, higher = more binding, comparable within an allelic series)"
same,binding signal,HOXD13 [14],"9.48 upbm affinity estimate (log intensity, higher = more binding, comparable within an allelic series)"
same,binding signal,HESX1 [6],"6.5 upbm affinity estimate (log intensity, higher = more binding, comparable within an allelic series)"
same,binding signal,HESX1 [7],"6.55 upbm affinity estimate (log intensity, higher = more binding, comparable within an allelic series)"
same,binding signal,HOXD13 [15],"9.67 upbm affinity estimate (log intensity, higher = more binding, comparable within an allelic series)"
same,binding signal,HESX1 [9],"6.44 upbm affinity estimate (log intensity, higher = more binding, comparable within an allelic series)"
CCGAGGCC,binding signal,HESX1 [1],"6.48 upbm affinity estimate (log intensity, higher = more binding, comparable within an allelic series)"
same,binding signal,HESX1 [2],"6.46 upbm affinity estimate (log intensity, higher = more binding, comparable within an allelic series)"
same,binding signal,HOXA2 [16],"7.28 upbm affinity estimate (log intensity, higher = more binding, comparable within an allelic series)"
same,binding signal,HOXA2 [17],"10.4 upbm affinity estimate (log intensity, higher = more binding, comparable within an allelic series)"
same,binding signal,PROP1 [18],"6.73 upbm affinity estimate (log intensity, higher = more binding, comparable within an allelic series)"
same,binding signal,HESX1 [6],"6.41 upbm affinity estimate (log intensity, higher = more binding, comparable within an allelic series)"
same,binding signal,PROP1 [19],"6.78 upbm affinity estimate (log intensity, higher = more binding, comparable within an allelic series)"
same,binding signal,HESX1 [7],"6.44 upbm affinity estimate (log intensity, higher = more binding, comparable within an allelic series)"
same,binding signal,PROP1 [20],"6.47 upbm affinity estimate (log intensity, higher = more binding, comparable within an allelic series)"
same,binding signal,HESX1 [9],"6.42 upbm affinity estimate (log intensity, higher = more binding, comparable within an allelic series)"
same,binding signal,HOXA2 [21],"10.4 upbm affinity estimate (log intensity, higher = more binding, comparable within an allelic series)"
same,binding signal,HOXA2 [22],"7.27 upbm affinity estimate (log intensity, higher = more binding, comparable within an allelic series)"
ATGTTAAT,binding signal,HESX1 [1],"8.98 upbm affinity estimate (log intensity, higher = more binding, comparable within an allelic series)"
same,binding signal,HESX1 [2],"9.41 upbm affinity estimate (log intensity, higher = more binding, comparable within an allelic series)"
ATTAAGGA,binding signal,HESX1 [1],"8.58 upbm affinity estimate (log intensity, higher = more binding, comparable within an allelic series)"
same,binding signal,HESX1 [2],"9.12 upbm affinity estimate (log intensity, higher = more binding, comparable within an allelic series)"
CGCCTAGC,binding signal,HESX1 [1],"6.27 upbm affinity estimate (log intensity, higher = more binding, comparable within an allelic series)"
same,binding signal,PRRX1 [23],"9.26 upbm affinity estimate (log intensity, higher = more binding, comparable within an allelic series)"
same,binding signal,HESX1 [2],"6.37 upbm affinity estimate (log intensity, higher = more binding, comparable within an allelic series)"
same,binding signal,HESX1 [6],"6.4 upbm affinity estimate (log intensity, higher = more binding, comparable within an allelic series)"
same,binding signal,HESX1 [7],"6.38 upbm affinity estimate (log intensity, higher = more binding, comparable within an allelic series)"
same,binding signal,HESX1 [9],"6.57 upbm affinity estimate (log intensity, higher = more binding, comparable within an allelic series)"
same,binding signal,NKX3-2 [24],"10.6 upbm affinity estimate (log intensity, higher = more binding, comparable within an allelic series)"
same,binding signal,PRRX1 [25],"9.27 upbm affinity estimate (log intensity, higher = more binding, comparable within an allelic series)"
same,binding signal,NKX3-2 [26],"10.6 upbm affinity estimate (log intensity, higher = more binding, comparable within an allelic series)"
AGAGCTCT,binding signal,HESX1 [1],"6.34 upbm affinity estimate (log intensity, higher = more binding, comparable within an allelic series)"
same,binding signal,HOXC10 [27],"10 upbm affinity estimate (log intensity, higher = more binding, comparable within an allelic series)"
same,binding signal,HESX1 [2],"6.42 upbm affinity estimate (log intensity, higher = more binding, comparable within an allelic series)"
same,binding signal,ALX1 [28],"6.52 upbm affinity estimate (log intensity, higher = more binding, comparable within an allelic series)"
same,binding signal,ALX1 [29],"6.57 upbm affinity estimate (log intensity, higher = more binding, comparable within an allelic series)"
same,binding signal,HOXC10 [30],"10.1 upbm affinity estimate (log intensity, higher = more binding, comparable within an allelic series)"
same,binding signal,HESX1 [6],"6.48 upbm affinity estimate (log intensity, higher = more binding, comparable within an allelic series)"
same,binding signal,HESX1 [7],"6.53 upbm affinity estimate (log intensity, higher = more binding, comparable within an allelic series)"
same,binding signal,HESX1 [9],"6.38 upbm affinity estimate (log intensity, higher = more binding, comparable within an allelic series)"
same,binding signal,ALX1 [31],"6.26 upbm affinity estimate (log intensity, higher = more binding, comparable within an allelic series)"
CACGGCTG,binding signal,HESX1 [1],"6.44 upbm affinity estimate (log intensity, higher = more binding, comparable within an allelic series)"
same,binding signal,ALX4 [11],"7.95 upbm affinity estimate (log intensity, higher = more binding, comparable within an allelic series)"
same,binding signal,ALX4 [12],"7.97 upbm affinity estimate (log intensity, higher = more binding, comparable within an allelic series)"
same,binding signal,HESX1 [2],"6.33 upbm affinity estimate (log intensity, higher = more binding, comparable within an allelic series)"
same,binding signal,NKX2-6,"9.52 upbm affinity estimate (log intensity, higher = more binding, comparable within an allelic series)"
same,binding signal,ALX1 [28],"6.21 upbm affinity estimate (log intensity, higher = more binding, comparable within an allelic series)"
same,binding signal,ALX1 [29],"6.3 upbm affinity estimate (log intensity, higher = more binding, comparable within an allelic series)"
same,binding signal,HESX1 [6],"6.53 upbm affinity estimate (log intensity, higher = more binding, comparable within an allelic series)"
same,binding signal,HESX1 [7],"6.39 upbm affinity estimate (log intensity, higher = more binding, comparable within an allelic series)"
same,binding signal,HESX1 [9],"6.49 upbm affinity estimate (log intensity, higher = more binding, comparable within an allelic series)"
same,binding signal,ALX1 [31],"6.11 upbm affinity estimate (log intensity, higher = more binding, comparable within an allelic series)"
